An excerpt weighted towards active compounds, which were near 2.5% of everything screened.
MEKK2 mut-MEK5: signal of MEK5 binding to mutant human MEKK2 PB1 domain | bead flow cytometry, Alexa488-MEK5 binding to MEKK2 mutant | percent response, % at 10 µM | 290,000 compounds, 0.35% hits; in the data active = percent response above about 24%, passing the limit was not always enough
Rce1 inhib: inhibitors of yeast Ras-converting enzyme. Q03530. yeast membranes, quenched prenylated peptide cleavage fluorescence. calls only. 290,000 compounds, 0.27% hits;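 active = fall in fluorescence gain of 50% or more versus controls, with final raw signal at or below 3038400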
Target sequence (Q03530 whole entry, looked up): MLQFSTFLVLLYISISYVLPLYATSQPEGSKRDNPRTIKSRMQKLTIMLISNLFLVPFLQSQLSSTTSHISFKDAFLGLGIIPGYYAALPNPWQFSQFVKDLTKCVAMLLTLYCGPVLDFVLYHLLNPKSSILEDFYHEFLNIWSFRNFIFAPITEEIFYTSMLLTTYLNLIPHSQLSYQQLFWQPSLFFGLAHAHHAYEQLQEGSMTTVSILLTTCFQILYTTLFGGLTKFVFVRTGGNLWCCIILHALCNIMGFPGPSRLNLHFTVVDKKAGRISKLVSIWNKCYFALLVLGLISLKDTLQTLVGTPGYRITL
MEKK2 WT-MEK5: raises or lowers MEK5 binding to wildtype human MEKK2 PB1 domain | bead flow cytometry, Alexa488-MEK5 binding to MEKK2 WT; actives lie on both sides | binding response (% of control), % at 10 µM | 290,000 compounds, 1.1% hits | AID 1531; in the data active = binding response below about 67% or above about 130%
MEKK3 PB1 HTS: modulators (inhibitors or enhancers) of MEK5 binding to human MEKK3 PB1 domain; binding response (% of control), % at 10 µM; Q99759; 290,000 compounds, 1.4% hits; bead-based flow cytometry, Alexa488-MEK5 binding to MEKK3; actives lie on both sides; 0 = blocked by unlabeled MEK5, 100 = vehicle;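 active = binding response more than 3 SD above or below the average of its plate-row segment, actives on both sides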;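 also: Alexa488 bead fluorescence after subtracting the streptavidin-only scavenger bead signal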
UBC13 polyUb: inhibitors of human UBC13 polyubiquitin chain formation. TR-FRET. inhibition, % at 20 µM. 330,000 compounds, 0.47% hits; in the data active = inhibition above about 45%, passing the limit was not always enough
Target sequence (P61088 whole entry, looked up): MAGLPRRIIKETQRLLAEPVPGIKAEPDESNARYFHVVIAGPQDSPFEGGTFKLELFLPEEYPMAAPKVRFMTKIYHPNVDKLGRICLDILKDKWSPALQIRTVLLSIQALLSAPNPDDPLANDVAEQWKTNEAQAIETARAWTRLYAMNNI
MEKK2wt confirm: raises or lowers MEK5 binding to wildtype human MEKK2, retest; AID 1892; shares compounds with MEKK3 PB1 HTS; 5,900 compounds, 2.4% hits; bead flow cytometry, Alexa488-MEK5 binding to MEKK2 WT; actives lie on both sides; binding response (% of control), % at 10 µM; in the data active = binding response below about 16% or above about 210%; inactive = in between
MEKK2mut-MEK5: signal of MEK5 binding to mutant human MEKK2, retest | shares compounds with MEKK3 PB1 HTS | percent response, % at 10 µM | 5,900 compounds, 2% hits | bead flow cytometry, Alexa488-MEK5 binding to MEKK2 mutant; in the data active = percent response mostly above about 71%, no sharp cut-off; inactive = mostly below about 38%;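 also: higher means compound restores mutant binding toward wildtype level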
MEKK3 confirm: confirmation of inhibitors of MEK5 binding to human MEKK3; bead flow cytometry, Alexa488-MEK5 binding to MEKK3; stronger effect = lower value; shares compounds with MEKK3 PB1 HTS; 5,900 compounds, 1.8% hits; binding response (% of control), % at 10 µM;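 active = binding response below 72% of control, or above a set upper limit, though filed actives all read lower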
Each line names hits and unclear results; the compound was inactive in the other large screens (follow-up assays come after a bar, where shown); [ ] = another dose, or the depositor's remark.

Cc1nnc(SCC(=O)NCc2ccccc2Cl)n(N)c1=O	MEKK3 PB1 HTS 130.0 | MEKK2wt confirm inactive | MEKK2mut-MEK5 inactive | MEKK3 confirm inactive
O=C(/C=C/c1ccccc1Cl)N(Cc1ccccc1)C1CCS(=O)(=O)C1 (configuration not stated)	MEKK3 PB1 HTS 138.0 | MEKK2wt confirm inactive | MEKK2mut-MEK5 inactive | MEKK3 confirm inactive
CC(=O)C(Cc1cccc(F)c1)(Cc1cccc(F)c1)C(C)=O	none
Cc1cc(NC(=O)c2sc(Nc3ccc(F)c(Cl)c3)nc2N)no1	none
COc1ccc(CNCC(O)(c2ccc(F)cc2)c2ccc(F)cc2)cc1OC	none
OCCNc1nc(Nc2ccccc2)nc2ccccc12	none
CCOC(=O)C(=NC(C)C)NNc1cc(Cl)ccc1Cl	MEKK3 PB1 HTS 141.0 | MEKK2wt confirm inactive | MEKK2mut-MEK5 inactive | MEKK3 confirm inactive
O=C(/C=C/c1ccccc1Cl)N(Cc1ccc(Cl)cc1)C1CCS(=O)(=O)C1 (configuration not stated)	none
CCc1ccc(Nc2n[n+](-c3ccccc3)c(-c3ccc(C(=O)O)cc3)s2)cc1	none
CCOc1ccc(N/C(N)=N/c2nc(CSc3nnnn3-c3ccccc3)cc(=O)[nH]2)cc1	none
COCCCN1C(=O)C(=O)/C(=C(/O)c2ccc(S(=O)(=O)N3CCOCC3)cc2)C1c1ccc(C(C)C)cc1 (configuration not stated)	none
CNC(=O)CS(=O)(=O)CC(=O)Nc1cc(OC(C)C)c(Cl)cc1Cl	none (no result: Rce1 inhib)
CCC1=NC(c2ccc(OC)c(OC)c2)N(O)C1(C)C (configuration not stated)	none
CCN(CC)CCN1c2ccccc2Sc2ccc3ccccc3c21	MEKK2 WT-MEK5 136 | MEKK2wt confirm inactive | MEKK2mut-MEK5 inactive | MEKK3 confirm inactive
CCN1CCC(CNCc2cn(-c3ccc(OC)cc3)nc2-c2ccccc2Cl)C1 (configuration not stated)	MEKK2 WT-MEK5 180 | MEKK2wt confirm inactive | MEKK2mut-MEK5 inactive | MEKK3 confirm inactive
O=C1CCCCC1Sc1nnc(-c2ccc3c(c2)OCO3)o1 (configuration not stated)	none
CCN(CC(=O)Nc1c(F)cccc1F)C(=O)/C=C/c1cn(Cc2ccccc2)nc1-c1cccnc1	none
O=C(O)CCN1CCc2ccccc2C1c1cccs1 (configuration not stated)	none (no result: MEKK2 mut-MEK5, Rce1 inhib, MEKK2 WT-MEK5, MEKK3 PB1 HTS)
O=C(c1ccc2snnc2c1)N1CCN(c2ccccc2)CC1	MEKK3 PB1 HTS 129.0 (no result: Rce1 inhib) | MEKK2wt confirm inactive | MEKK2mut-MEK5 inactive | MEKK3 confirm inactive
COc1ccc(-n2c3c(cc(C(=O)NCC(=O)c4ccccc4)c2=O)C(=O)CC(C)(C)C3)cc1	none
O=C(NCc1ccc(Cl)cc1)C(=O)NCC1OCCN1C(=O)c1cccs1 (configuration not stated)	MEKK3 PB1 HTS 153 | MEKK2wt confirm inactive | MEKK2mut-MEK5 inactive | MEKK3 confirm inactive
COc1cc(NC(=O)C2CCCO2)c(OC)cc1Cl (configuration not stated)	MEKK3 PB1 HTS 82[inhibitor] | MEKK2wt confirm inactive | MEKK2mut-MEK5 inactive | MEKK3 confirm inactive
C/C=C/c1ccc(OCC(O)CNCC(c2ccc(OC)cc2)N(C)C)c(OC)c1 (configuration not stated)	MEKK2 WT-MEK5 146 | MEKK2wt confirm inactive | MEKK2mut-MEK5 inactive | MEKK3 confirm inactive
CCn1c(CNC(=O)c2cccs2)nnc1SCC(=O)Nc1ccc(Cl)cc1	MEKK3 PB1 HTS 128 | MEKK2wt confirm inactive | MEKK2mut-MEK5 inactive | MEKK3 confirm inactive
Clc1ccc(Cl)c(OCCCCNCc2ccccc2)c1	none
Cc1ccc(S(=O)(=O)N2CCCCC2c2cccnc2)c(C)c1C (configuration not stated)	none
CCc1cc2cc(C)ccc2nc1SCC(=O)Nc1cc(C)on1	MEKK3 PB1 HTS 128 | MEKK2wt confirm inactive | MEKK2mut-MEK5 inactive | MEKK3 confirm inactive
O=C(CCn1c(=S)[nH]c2ccccc2c1=O)NCCc1ccccc1	none
